The results in this text go back to PubChem BioAssay AID602429 (Sanford-Burnham Center for Chemical Genomics, 2012).

Hit rate of the full screen: of about 360,000 compounds, about 1,200 (0.33%) were called active. This is one part of a sample in which actives are shown more often than they occur. Rule as the data show it: active = inhibition above about 37%; inactive = the rest.

The target of this test is Small ubiquitin-related modifier 1 (Homo sapiens) (UniProt P63165). The test can be described thus: SUMO1 binding to interaction partners, disruption – biochemical, uHTS, primary screen (AID 602429). As to conditions: SUMO1 binding to a labelled peptide, TR-FRET, 1 h; at 20 µM; active compounds read high. (In general: TR-FRET usually uses a lanthanide donor and a delayed reading to cut background.)
Small ubiquitin-related modifier 1 (Homo sapiens), sequence (P63165 whole entry, looked up): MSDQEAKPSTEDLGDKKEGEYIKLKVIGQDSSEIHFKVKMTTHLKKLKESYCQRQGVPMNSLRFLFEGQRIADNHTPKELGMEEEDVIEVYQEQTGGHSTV
In the case of `OCCC1CN(Cc2cnc(-c3ccccc3)s2)CCN1CCc1ccccc1` (centres undefined), the inhibition (usually the relative decrease from the control value, in per cent) is -2.45% (inactive).
The value for `C=Cc1ccc(C(=O)N2CCCC(CCC(=O)N3CCN(c4ccccn4)CC3)C2)cc1` (centres undefined) was 58.2% (active); that for `CCc1nc2ccc(C(=O)N(C)Cc3ccco3)cn2c1N(C)C(=O)Cc1ccccc1` was 3.29% (inactive); that for `COc1ccc(-c2c(-c3ccc(OC)cc3O)nc(C)nc2C(F)(F)F)cc1` was 3.81% (inactive).
In the case of `CC1(C)OC(=O)N2CCc3ccccc3C21C` (centres undefined), the inhibition is 3.74% (inactive).
On to `COc1cc(C2C(C(=O)Nc3ccccc3OC)=C(C)Nc3ncnn32)ccc1O` (centres undefined), for which the inhibition is -0.861% (inactive).
As for `O=C(CCNC(=O)c1ccc(Br)cc1)Nc1cccc(S(=O)(=O)N2CCCCC2)c1`, the inhibition was 0.625% (inactive).
For `CC1CCCC(NC(=O)CSc2nccn2C)C1C` (centres undefined), the inhibition was -1.19% (inactive).
Next, `COC(=O)c1sccc1NN1C(=O)c2ccccc2C1=O`: -2.44% (inactive); `Cc1noc(C)c1S(=O)(=O)Nc1ccc(C(=O)O)cc1`: 2.25% (inactive); `COc1cc(NC(=O)c2ccc(CNc3c(N4CCCC4)c(=O)c3=O)cc2)cc(OC)c1OC`: 48.9% (active).
The value for `COCCNC(=O)Cn1cc2c(n1)CCCCC2` was 42.7% (active); that for `COCOCCn1cc(CN2CCS(=O)(=O)N(Cc3ccc(-c4ccccc4)cc3)C(CC(C)C)C2=O)nn1` (centres undefined) was 3.98% (inactive).
Next, `O=C(c1ccc2c(c1)OCCO2)C1CCN(S(=O)(=O)c2cccc(F)c2)CC1`: -0.625% (inactive); `COc1ccc(OC)c(Nc2nc3ccccc3n3cnnc23)c1`: 47.2% (active).
Consider `C/C=C\C=C\C(=O)N1CC2(CC(c3cccc(NC(=O)/C(C)=C\C)c3)=NO2)C[C@H]1C(N)=O` (some centres undefined), for which the inhibition is -1.81% (inactive).
The value for `C=CC1=C(C(=O)O)N2C(=O)[C@@H](NC(=O)/C(=N/OCC(=O)O)c3csc(N)n3)[C@H]2SC1` was 121% (active).
The value for `CCC1(C)COC(c2ccc(OC)c(OC)c2)OC1` (centres undefined) was 0.985% (inactive).
The value for `Cc1cc(S(=O)(=O)c2cc3ccc(O)c(C)c3oc2=O)ccc1F` was -12.4% (inactive); that for `O=C(CCl)N(Cc1cccc([N+](=O)[O-])c1)c1cccc(Cl)c1` was -8.32% (inactive).
Regarding `CSCC[C@H](NC(=O)NC1CCCC1)C(=O)O`, the inhibition is 2.79% (inactive).
Next, `CCCNC(=O)c1cc(C2CCCN(C(=O)c3ccc4c(c3)CCO4)C2)on1` (centres undefined): -2.48% (inactive).
The value for `CCOc1ccc(-c2nc(N)ncc2-c2ccccc2OC)c(O)c1` was 39.4% (active); that for `O=C(NCc1ccco1)C(=O)c1cn(CC(=O)N2CCCCCC2)c2ccccc12` was -6.74% (inactive).
